# Bioassay records from PubChem.
# LmPK inh = inhibitors of Leishmania mexicana pyruvate kinase; Q27686; purified LmPK, Kinase-Glo ATP luminescence, 1 h; Potency, µM (highest dose often 57.5 µM), inactives show top-dose activity change, negative = inhibition, most hits filed as inhibitors; 290,000 compounds, 0.37% hits; also: % is scaled to controls: 0 for no effect and ±100 for the full control effect
# Target sequence (Q27686 whole entry, looked up): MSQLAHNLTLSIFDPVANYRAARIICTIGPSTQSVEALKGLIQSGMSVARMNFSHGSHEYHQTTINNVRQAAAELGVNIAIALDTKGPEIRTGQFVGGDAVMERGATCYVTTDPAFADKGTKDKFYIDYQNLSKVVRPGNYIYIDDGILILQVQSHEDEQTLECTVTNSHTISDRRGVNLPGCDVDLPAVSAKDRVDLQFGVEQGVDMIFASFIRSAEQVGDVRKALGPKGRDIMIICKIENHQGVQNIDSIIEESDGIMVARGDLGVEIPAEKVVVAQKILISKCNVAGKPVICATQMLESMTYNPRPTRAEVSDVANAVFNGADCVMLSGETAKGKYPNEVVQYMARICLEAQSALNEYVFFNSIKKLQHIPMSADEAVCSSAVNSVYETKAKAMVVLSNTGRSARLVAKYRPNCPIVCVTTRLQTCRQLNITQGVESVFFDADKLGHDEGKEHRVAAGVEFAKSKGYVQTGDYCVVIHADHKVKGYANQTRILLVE
#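 0.1 nM LmPK, 0.5 mM PEP, 0.1 mM ADP; 50 mM imidazole pH 7.2, 7 mM MgCl2, 50 mM KCl; 1 h RT. Kinase-Glo luminescence readout, normalized to no-enzyme (full inhibition) and uninhibited wells.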
# TbPYK inhibitor = T. brucei pyruvate kinase inhibition | Q57TT1 | TbPYK enzyme, Kinase-Glo Plus ATP luminescence, 45 min | Potency, µM (series often up to 76.8 µM), for inactives: at the top dose activity, negative = inhibition, most hits filed as inhibitors | 410,000 compounds, 0.12% hits | AID 624173; also: % is scaled to controls: 0 for no effect and ±100 for the full control effect; nearly all actives have a fitted effect of over 50% in size
#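 Luminescence from Kinase-Glo Plus, added after a 45-minute room-temperature reaction, served as the end-point read-out. The enzyme and substrate were preincubated with compound before ADP (130 uM final) initiated turnover. Concentration-effect curves came from normalized qHTS data.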
# SARS PLP yeast = SARS-CoV PLP inhibition in yeast; S. cerevisiae expressing SARS-CoV PLpro, growth rescue; Potency, µM (top dose mostly 32.9 µM), for the others: top-dose activity, positive = growth rescue, actives largely listed as activators; 330,000 compounds, 0.19% hits; AID 485353; calls by dose curve; also: 0% is about no effect; nearly all actives have a fitted effect of over 55% in size
# NS1 function inh = blocks influenza NS1 protein function | Potency, µM (doses to about 46.1 µM), without a hit: top-dose activity, positive = more growth | 270,000 compounds, 0.4% hits; calls by dose curve; also: actives are rising curves; nearly all actives have a fitted effect of over 50% in size
#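 Recovery from NS1-induced slow growth read by OD600 in budding yeast switched to galactose assay medium (pH 6.0, -URA) at 1:100 dilution. Compound 23 nl per well; the matching strain lacking NS1 serves as control.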
# RE007 growth inh = less growth of the S. pombe RE007 Vpr strain; S. pombe RE007 Vpr strain, BacTiter-Glo ATP luminescence, 24 h; Potency, µM (titrated, usually from 92.2 µM), inactives show top-dose activity change, negative = less growth, most hits filed as inhibitors; 360,000 compounds, 0.21% hits; active = well fitted falling curve with a large enough effect; inconclusive = small, poorly fitted or top-dose-only effect; inactive = no such curve, though single readings can be large or run the other way; also: % is scaled to controls: 0 for no effect and ±100 for the full control effect; nearly all actives have a fitted effect of over 50% in size
#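 Fission yeast RE007 carrying one integrated HIV-1 vpr copy, seeded at OD 0.01 in PMG+AL medium with 23 nL pinned compound. Grown 24 h at 30 degrees; viability read by BacTiter-Glo luminescence after 5 min.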
# Sm TGR inh = S. mansoni TGR enzyme inhibition. Q962Y6. purified TGR, DTNB reduction, TNB absorbance 405 nm. Potency, µM (highest dose often 114 µM), without a hit: at the highest dose activity change, negative = inhibition, actives largely listed as inhibitors. 360,000 compounds, 3% hits; also: % is scaled to controls: 0 for no effect and ±100 for the full control effect; nearly all actives have a fitted effect of over 60% in size
#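 Kinetic colorimetric format: TGR-catalysed, NADPH-driven DTNB reduction monitored via TNB absorbance. Enzyme dispensed at 20 nM; compound exposure 15 min at room temperature before reaction start.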
# Starred values were filed as active, the others as inactive; u = inconclusive; x = no result given; [ ] = another dose, or the depositor's remark. An excerpt weighted towards active compounds, which were near 3.3% of everything screened. Unless noted, calls follow the shape of the dose curve; as a rule, active = well fitted curve in the direction sought with a large enough effect; inconclusive = small, poorly fitted or top-dose-only effect, or another doubt; inactive = no such curve, though single readings can be large; an effect the other way counts as inactive or inconclusive. Potency is read from the fitted curve at half-maximal effect.
SMILES,LmPK inh,TbPYK inhibitor,SARS PLP yeast,NS1 function inh,RE007 growth inh,Sm TGR inh
CCOc1ccccc1CNC(=O)c1ccc2c(c1)sc1nc(-c3cccc(OC)c3)cn12,x,-2.2%,x,x,x,1.9%
COC(=O)c1cc2oc3ccccc3c2n1CC(=O)Nc1ccc(C)c(F)c1,x,3.1%,x,x,x,9.4%
O=C(OCC(=O)N1CCC(c2ccccc2)=N1)c1ccc([N+](=O)[O-])s1,x,1.7%,-27.0%,x,15.8µM*,u
COc1ccc(CN2C(=O)NC(=O)/C(=C/c3ccc([N+](=O)[O-])o3)C2=O)cc1,23.5%,x,-4.3%,x,x,u
Cc1cc(C)c(S(=O)(=O)/N=C2/C=C(Sc3ncn[nH]3)C(=O)c3ccccc32)cc1C,7.94µM*,5.62µM*,-65.3%,x,u,0.316µM*
Cc1ccc(Cc2nc3ccccc3nc2SCC(=O)N2CCCCC2)cc1,x,2.6%,x,x,x,-3.5%
CC(=O)N1CCCC1c1nc2ccccc2n1Cc1c(F)cccc1Cl (stereo not drawn),x,-2.7%,x,x,x,2.4%
CCc1ccc(C2CC(=O)c3c([nH]c(C(=O)OCCOc4ccccc4)c3C)C2)cc1 (stereo not drawn),x,-5.3%,x,x,x,7.0%
C=C(C)CN(CC#N)CC(=C)C,x,x,x,-1.0%,x,x
CCC(=O)N(CCC(Cc1ccccc1)c1ccco1)Cc1ccco1 (stereo not drawn),4.2%,4.7%,0.0%,-4.9%,3.4%,u
Cc1ccc(C(=O)N2CCN(c3ccccc3)CC2)cc1NC(=O)c1ccco1,0.2%,-4.5%,-0.1%,-3.7%,8.1%,-23.8%
COc1cc2cc(CCCOC(=O)c3ccco3)oc(=O)c2cc1OC,x,-6.3%,-8.4%,x,-9.3%,50.1µM*
CCn1c(SCC(=O)c2ccc3c(c2)OCCO3)nnc1-c1ccco1,4.6%,-27.5%,-9.6%,-9.7%,22.7%,22.4µM*
Cc1ccc(S(=O)(=O)CCC(=O)Nc2cc(Cl)ccc2-n2cncn2)cc1,x,1.9%,2.9%,x,6.1%,17.8µM*
CCCCOc1ccc(C(=O)NCC2(N3CCN(C)CC3)CCCCC2)cc1,x,0.8%,x,x,x,-9.5%
COc1ccc(CCNC(=O)c2ccc3c(c2)CCN3S(=O)(=O)c2ccc(C)cc2)cc1,x,3.4%,x,x,x,-0.9%
CCOC(=O)N1CCN(Cc2ccc(O)c3ncccc23)CC1,3.5%,6.4%,7.8%,2.2%,-27.3%,0.282µM*
COc1ccc(N2C(=O)CC(Nc3ccc(N4CCOCC4)cc3)C2=O)c(OC)c1 (stereo not drawn),0.1%,-11.9%,-1.0%,u,0.4%,28.2µM*
O=C(Cn1nc(-c2ccccc2)c2cnc3ccccc3c21)Nc1ccccc1,x,0.6%,x,x,x,0.5%
FC(F)(F)c1nc(=S)c2ccccc2[nH]1,-28.7%,u,-1.2%,5.8%,4.0%,2µM*
COc1ccc(C)cc1NC(=O)c1cc(S(=O)(=O)N2CCCCC2)c[nH]1,x,6.6%,x,x,x,0.3%
Cc1ccc(N2C(=O)CC(Sc3nc4ccccc4o3)C2=O)cc1Cl (stereo not drawn),1.4%,-0.9%,-30.3%,-4.9%,10µM*,12.6µM*
CCOc1ccc(NC(=S)NCc2ccc3c(c2)OCO3)cc1,11.2%,2.1%,-2.2%,7.6%,17.7%,5.01µM*
COc1ccc(CCNC(=O)CS(=O)Cc2nc(-c3ccccc3Cl)oc2C)cc1OC (stereo not drawn),9.2%,-19.1%,0.7%,14.5%,-26.3%,56.2µM*
Cc1ccc(S(=O)(=O)Nc2nc3ccccc3nc2NCc2ccco2)cc1,3.0%,-5.2%,-11.8%,-40.7%,-1.9%,12.6µM*
SMILES,LmPK inh,TbPYK inhibitor,SARS PLP yeast,NS1 function inh,RE007 growth inh,Sm TGR inh
Cc1c(CCNC(=O)C(C)(C)C)sc2nc(-c3ccc(F)cc3)nn12,x,1.7%,x,x,x,6.7%
CC(=O)Nc1sc2c(c1C(c1cccs1)N1CCOCC1)CCCC2 (stereo not drawn),0.9%,-13.3%,-3.8%,4.1%,-0.9%,22.4µM*
Cc1ccc(CNC(=O)CS(=O)Cc2nc(-c3cccs3)oc2C)cc1 (stereo not drawn),-2.3%,-4.9%,4.2%,u,-16.4%,25.1µM*
Cc1ccc(-c2nc(CS(=O)CC(=O)NCCN3CCOCC3)c(C)o2)cc1 (stereo not drawn),-4.1%,0.9%,13.2%,u,4.3%,-20.4%
O=C(CSc1nnc(-c2cccnc2)n1Cc1ccccc1)NCc1ccco1,8.1%,-1.3%,-0.9%,6.4%,-9.3%,12.6µM*
C[C@H]1Cc2c(COc3ccccc3)nc3c(c2CO1)CN(C(=O)C1CC1)CC3,-13.3%[11.5 µM],x,x,x,x,x
COc1ccccc1S(=O)(=O)Cc1ccc(C(=O)NC(C)c2ccc3c(c2)OCCO3)o1 (stereo not drawn),2.5%,-4.3%,1.0%,1.1%,11.0%,39.8µM*
O=C(Cc1csc(-c2ccccc2)n1)NCc1ccco1,2.1%,-3.6%,0.3%,x,-6.9%,39.8µM*
O=C1COc2ccc(C(=O)COC(=O)c3ncc(Cl)c(Cl)c3Cl)cc2N1,x,3.6%,0.8%,x,6.2%,50.1µM*
CC(=O)c1cccc(NC(=O)CSc2nnc(C(C)N(C)C)n2Cc2ccccc2)c1 (stereo not drawn),-2.1%,-10.1%,-4.1%,-17.8%,-2.7%,25.1µM*
O=C(CSc1nc(-c2ccccc2)[nH]c1-c1ccccc1)Nc1ccc2c(c1)OCO2,x,6.4%,x,x,x,7.0%
Cc1ccc(/C=C/C(=O)O)cc1S(=O)(=O)NCCO,0.7%,-6.2%,4.1%,3.4%,24.9%,44.7µM*
O=C(NCC(=O)N(Cc1cccs1)C(C(=O)NC1CCCC1)c1cccnc1)c1ccco1 (stereo not drawn),2.4%,-0.2%,1.0%,-4.6%,13.2%,u
CCCC(=O)C1=C(O)C(C(=O)OC)C(C)(C)CC1=NCc1ccccc1 (stereo not drawn),0.1%,-14.9%,-0.6%,9.8%,4.9%,100µM*
CCOC(=O)c1cc2c(=O)n3cccc(C)c3nc2n(Cc2ccco2)c1=NC(=O)c1cccnc1,3.7%,-7.5%,0.9%,u,-5.0%,5.62µM*
CCOC(=O)c1[nH]c(=S)n(Cc2ccccc2)c1C(=O)OCC,x,u,x,x,3.4%,x
COc1cccc(N2CCN(CC(=O)Nc3ccccc3C(=O)NCCc3ccccc3)CC2)c1,x,-2.0%,-1.9%,x,u,-15.4%
Oc1c(Cl)cc(Cl)cc1C=Nc1cc(C(F)(F)F)ccc1N1CCc2ccccc2C1,15.8µM*,u,-9.1%,-79.2%,x,-21.7%
CC(C)(C)c1ccc(OCC(=O)O)c(Cl)c1,x,x,x,5.6%,x,x
CCCCn1c(SCC(=O)Nc2ccc(OC)cc2)nc2ccc(N3CCOCC3)cc2c1=O,3.6%,x,-3.0%,-17.9%,-5.8%[3.69 µM],28.2µM*
CCOc1ccccc1NC(=S)Nc1ccc(S(N)(=O)=O)cc1,1.0%,2.2%,-1.3%,-2.8%,9.4%,14.1µM*
